Test results taken from PubChem BioAssay AID1159580 (chemical genetic matrix, 2015).
Screen size: about 5,500 compounds; about 2,000 (36%) were called active. Not shown: some 18% with an inconclusive outcome. Cut-off read from the data, not from the text of the source: active = normalized growth mostly below about 0.91 (no sharp cut-off); inconclusive = no clear call, values can overlap the other calls; inactive = mostly above about 0.92. This is one part of the list.

Test: chemical genetic growth profiling, strain panel (AID 1159580);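 note: tested at 20 µM; growth read once vehicle control cultures reached saturation at 30 °C; 1 = growth at the plate median or of vehicle wells; lower values mean less growth of the strain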
Conditions: growth OD

Measured: normalized growth

CCOC(=O)C(Cc1ccc(O)cc1)NC(C)=O (configuration not stated)
inactive: S. cerevisiae deletion strains, locus YJR075W, strain HOC1, active compounds read low 1.01 | S. cerevisiae deletion strains, locus YKL009W, strain mrt4, active compounds read low 0.996 | S. cerevisiae deletion strains, locus YKL068W, active compounds read low 1 | S. cerevisiae deletion strains, locus YKL085W, strain MDH1 (second series), active compounds read low 1 | S. cerevisiae deletion strains, locus YKL085W, strain MDH1, active compounds read low 1 | S. cerevisiae deletion strains, locus YKL160W, strain elf1, active compounds read low 1.02 | S. cerevisiae deletion strains, locus YKL190W, strain CNB1, active compounds read low 1.01 | S. cerevisiae deletion strains, locus YKR001C, strain vps1, active compounds read low 0.995 | S. cerevisiae deletion strains, locus YKR026C, strain gcn3, active compounds read low 1 | S. cerevisiae deletion strains, locus YKR091W, strain srl3, active compounds read low 1 | S. cerevisiae deletion strains, locus YLL001W, strain dnm1, active compounds read low 1.01 | S. cerevisiae deletion strains, locus YLL026W, active compounds read low 0.997 | S. cerevisiae deletion strains, locus YLL041C, strain sdh2, active compounds read low 1 | S. cerevisiae deletion strains, locus YLR027C, strain aat2, active compounds read low 1 | S. cerevisiae deletion strains, locus YLR039C, strain RIC1, active compounds read low 1.03 | S. cerevisiae deletion strains, locus YLR058C, strain SHM2, active compounds read low 1.02 | S. cerevisiae deletion strains, locus YLR102C, strain apc9, active compounds read low 1.01 | S. cerevisiae deletion strains, locus YLR113W, strain HOG1, active compounds read low 1.01 | S. cerevisiae deletion strains, locus YLR221C, strain rsa3, active compounds read low 0.987 | S. cerevisiae deletion strains, locus YLR258W, strain gsy2, active compounds read low 1.01 | S. cerevisiae deletion strains, locus YLR262C, strain YPT6 (second series), active compounds read low 0.968 | S. cerevisiae deletion strains, locus YLR262C, strain YPT6, active compounds read low 1.01 | S. cerevisiae deletion strains, locus YLR268W, strain sec22, active compounds read low 1.01 | S. cerevisiae deletion strains, locus YLR320W, strain mms22, active compounds read low 0.994 | S. cerevisiae deletion strains, locus YLR330W, strain CHS5, active compounds read low 1.01 | S. cerevisiae deletion strains, locus YLR342W, strain FKS1 (second series), active compounds read low 1.07 | S. cerevisiae deletion strains, locus YLR342W, strain FKS1, active compounds read low 1.01 | S. cerevisiae deletion strains, locus YLR357W, strain rsc2, active compounds read low 1.01 | S. cerevisiae deletion strains, locus YLR370C, strain arc18, active compounds read low 1 | S. cerevisiae deletion strains, locus YLR371W, strain rom2, active compounds read low 1.02 | S. cerevisiae deletion strains, locus YLR384C, strain iki3, active compounds read low 1 | S. cerevisiae deletion strains, locus YLR418C, strain cdc73, active compounds read low 1 | S. cerevisiae deletion strains, locus YML016C, strain PPZ1, active compounds read low 1.01 | S. cerevisiae deletion strains, locus YML032C, strain rad52, active compounds read low 0.989 | S. cerevisiae deletion strains, locus YML120C, strain ndi1, active compounds read low 1.01 | S. cerevisiae deletion strains, locus YML124C, strain tub3, active compounds read low 0.999 | S. cerevisiae deletion strains, locus YMR058W, strain fet3, active compounds read low 1.01 | S. cerevisiae deletion strains, locus YMR078C, strain ctf18, active compounds read low 1.01 | S. cerevisiae deletion strains, locus YMR125W, strain sto1, active compounds read low 0.995 | S. cerevisiae deletion strains, locus YMR129W, active compounds read low 1.01 | S. cerevisiae deletion strains, locus YMR205C, strain PFK2, active compounds read low 0.997 | S. cerevisiae deletion strains, locus YMR223W, strain ubp8, active compounds read low 0.987 | S. cerevisiae deletion strains, locus YMR231W, strain pep5, active compounds read low 1.01 | S. cerevisiae deletion strains, locus YMR263W, strain SAP30, active compounds read low 1.01 | S. cerevisiae deletion strains, locus YMR307W, strain GAS1, active compounds read low 1.06 | S. cerevisiae deletion strains, locus YNL067W, strain RPL9B, active compounds read low 1.02 | S. cerevisiae deletion strains, locus YNL071W, strain lat1, active compounds read low 1 | S. cerevisiae deletion strains, locus YNL128W, strain TEP1, active compounds read low 1.02 | S. cerevisiae deletion strains, locus YNL153C, strain GIM3, active compounds read low 1.01 | S. cerevisiae deletion strains, locus YNL183C, strain NPR1, active compounds read low 0.879 | S. cerevisiae deletion strains, locus YNL209W, strain ssb2, active compounds read low 0.996 | S. cerevisiae deletion strains, locus YNL233W, strain BNI4, active compounds read low 1.01 | S. cerevisiae deletion strains, locus YNL248C, strain rpa49, active compounds read low 0.999 | S. cerevisiae deletion strains, locus YNL250W, strain rad50, active compounds read low 0.992 | S. cerevisiae deletion strains, locus YNL271C, strain bni1, active compounds read low 0.993 | S. cerevisiae deletion strains, locus YNL298W, strain CLA4, active compounds read low 1.01 | S. cerevisiae deletion strains, locus YNL307C, strain MCK1, active compounds read low 1 | S. cerevisiae deletion strains, locus YNL322C, strain KRE1 (second series), active compounds read low 1.05 | S. cerevisiae deletion strains, locus YNL322C, strain KRE1, active compounds read low 1.01 | S. cerevisiae deletion strains, locus YNR049C, strain mso1, active compounds read low 1.02 | S. cerevisiae deletion strains, locus YNR052C, strain pop2, active compounds read low 0.993 | S. cerevisiae deletion strains, locus YOL006C, strain TOP1, active compounds read low 1.06 | S. cerevisiae deletion strains, locus YOL012C, strain htz1 0.841 | S. cerevisiae deletion strains, locus YOL147C, strain pex11, active compounds read low 0.997 | S. cerevisiae deletion strains, locus YOR001W, strain rrp6, active compounds read low 0.949 | S. cerevisiae deletion strains, locus YOR061W, strain CKA2, active compounds read low 1.02 | S. cerevisiae deletion strains, locus YOR069W, strain VPS5, active compounds read low 1.01 | S. cerevisiae deletion strains, locus YOR070C, strain gyp1, active compounds read low 1 | S. cerevisiae deletion strains, locus YOR080W, strain dia2, active compounds read low 1.01 | S. cerevisiae deletion strains, locus YOR083W, strain WHI5, active compounds read low 1.03 | S. cerevisiae deletion strains, locus YOR106W, strain vam3, active compounds read low 1.04 | S. cerevisiae deletion strains, locus YOR136W, strain idh2, active compounds read low 0.989 | S. cerevisiae deletion strains, locus YOR144C, strain elg1, active compounds read low 1.01 | S. cerevisiae deletion strains, locus YOR184W, strain ser1, active compounds read low 1.01 | S. cerevisiae deletion strains, locus YOR231W, strain MKK1, active compounds read low 0.971 | S. cerevisiae deletion strains, locus YOR265W, strain rbl2, active compounds read low 1 | S. cerevisiae deletion strains, locus YOR270C, strain vph1, active compounds read low 1 | S. cerevisiae deletion strains, locus YOR290C, strain snf2, active compounds read low 1.03 | S. cerevisiae deletion strains, locus YOR316C, strain cot1, active compounds read low 1.02 | S. cerevisiae deletion strains, locus YPL051W, strain arl3, active compounds read low 1.03 | S. cerevisiae deletion strains, locus YPL055C, strain LGE1, active compounds read low 1.01 | S. cerevisiae deletion strains, locus YPL078C, strain atp4, active compounds read low 1.02 | S. cerevisiae deletion strains, locus YPL106C, strain sse1, active compounds read low 1.03 | S. cerevisiae deletion strains, locus YPL240C, strain hsp82, active compounds read low 1 | S. cerevisiae deletion strains, locus YPL241C, strain CIN2, active compounds read low 1.01 | S. cerevisiae deletion strains, locus YPL256C, strain CLN2, active compounds read low 0.93 | S. cerevisiae deletion strains, locus YPR119W, strain clb2, active compounds read low 1.01 | S. cerevisiae deletion strains, locus YPR141C, strain kar3, active compounds read low 0.995 | S. cerevisiae deletion strains, locus YPR163C, strain tif3, active compounds read low 1 | S. cerevisiae deletion strains, locus YPR167C, strain met16, active compounds read low 1 | S. cerevisiae deletion strains, strain wtn01, active compounds read low 1.01 | S. cerevisiae strains, strain wild type, active compounds read low 1.01
